From PubChem
This is a sample that favours compounds with a hit; in the whole collection about 1.9% have one here.
BaF3 parental = parental Ba/F3 cell viability inhibition, counter-screen for JAK2V617F inhibitor project, murine pro-B, CellTiter-Glo luminescence; hit rate 1.1% among 220,000; CellTiter-Glo ATP luminescence; AID 1486, 2009; inhibition, % at 5.6 µM;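 active = inhibition above a per-campaign cutoff, the mean inhibition of all tested compounds plus 3 SD, cut at about 27% in these data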;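 note: 0% = DMSO wells and 100% = JAK Inhibitor I control wells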
KLF5 inh = KLF5 expression inhibitors, primary screen, DLD-1 cells, luminescence | DLD-1 KLF5 promoter-luciferase reporter | inhibition, % at 5 µM | hit rate 0.23% among 290,000;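 active = inhibition above a per-plate limit of that plate's mean compound inhibition plus 3 SD, cut at about 60% in these data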;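 note: 0% = DMSO wells and 100% = LY294002 at 200 µM; higher means less KLF5 promoter-driven luciferase light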
Ba/F3 V617F tox = reduced viability of JAK2V617F-dependent Ba/F3 cells, primary screen, JAK2V617F inhibitor project, cell-based, Ba/F3 EpoR-JAK2V617F, luminescence; hit rate 1.1% among 220,000; inhibition, % at 5.6 µM; ATP luminescence;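 active = inhibition above the campaign mean plus 3 SD over all tested compounds, cut at about 24% in these data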;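 note: cytokine-independent growth of Ba/F3 cells driven by EpoR plus mutant JAK2; 0% = DMSO-treated cells and 100% = JAK inhibitor I control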
IEC-6 tox-1 = cytotoxicity in IEC-6 intestinal epithelial cells, primary screen, cytotoxicity control for KLF5 inhibitor project, cell-based, luminescence; IEC-6 cytotoxicity, luminescence viability; inhibition, % at 5 µM; hit rate 0.78% among 290,000; AID 1825, 2009;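 note: 0% = plate median of test compound wells and 100% = cytotoxic reference compound wells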
APP 5UTR inh = inhibitors of APP translation via 5'UTR reporter, primary screen, APP 5'UTR luciferase, SH-SY5Y cells; inhibition, % at 2 µM; hit rate 0.82% among 190,000; AID 1285, 2008; SH-SY5Y APP 5'UTR-luciferase reporter, luminescence;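 active = inhibition above a set limit, derived from the sample mean plus 3 SD, cut at about 45% in these data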
BaF3 parental 2 = parental Ba/F3 cell viability inhibition, counter-screen for JAK2V617F inhibitor project, murine pro-B, CellTiter-Glo luminescence | shares compounds with Ba/F3 V617F tox | cells kept alive by added IL-3 | inhibition, % at 5.6 µM | hit rate 31% among 580 | AID 1520, 2009;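 active = cell growth inhibition above the hit limit set in the earlier mutant JAK2 cell screen, cut at about 27% in these data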;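 note: plate controls were DMSO-treated cells for no effect and JAK Inhibitor I control wells for full effect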
JAK2V617F conf = viability loss in Ba/F3 EpoR-JAK2V617F cells, confirmation, JAK2V617F inhibitor project, cell-based, luminescence, triplicate | shares compounds with Ba/F3 V617F tox | CellTiter-Glo luminescence | inhibition, % at 5.6 µM | hit rate 66% among 580 | AID 1521, 2009;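 active = mean inhibition above the hit cutoff derived in the earlier primary screen, cut at about 25% in these data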;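 note: 0% = DMSO-treated cells and 100% = JAK inhibitor I control wells; higher means lower luminescence from reduced cell ATP and viability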
KLF5 inh confirm = KLF5 expression inhibitors, confirmation, DLD-1 cells, luminescence; shares compounds with KLF5 inh; DLD-1 KLF5 promoter firefly luciferase reporter; inhibition, % at 4 µM; hit rate 79% among 610;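 active = inhibition above a set limit taken from the earlier primary screen, cut at about 63% in these data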;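 note: 0% = DMSO wells and 100% = LY294002 at 200 µM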
IEC-6 tox-2 = cytotoxicity in rat IEC-6 cells, cytotoxicity control for KLF5 inhibitor project, cell-based, luminescence, triplicate | shares compounds with KLF5 inh | IEC-6 rat intestinal cells, viability luminescence | inhibition, % at 4 µM | hit rate 56% among 610 | AID 1905, 2009; in the data active = inhibition above about 23%;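 note: cells exposed to compounds for 48 hours before viability read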
IEC-6 cytotox cf = cytotoxic compounds in IEC-6 epithelial cells, confirmation, cytotoxicity control, cell-based, luminescence | shares compounds with IEC-6 tox-1 | IEC-6 rat intestinal epithelial viability | inhibition, % at 5 µM | hit rate 63% among 1,900;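 note: 0% = vehicle and 100% = reference cytotoxic drug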
Starred values were filed as active, the others as inactive; nt = no result given. Cut-off read from the data, not from the text of the source, unless noted: active = inhibition above about 22%; inactive = the rest.

SMILES | BaF3 parental | KLF5 inh | Ba/F3 V617F tox | IEC-6 tox-1 | APP 5UTR inh | BaF3 parental 2 | JAK2V617F conf | others
Nc1nnnn1/N=C/C(Br)=C/c1ccccc1 | -2 | 10 | 74* | 101* | 91* | 105* | 100* | IEC-6 cytotox cf=54*
COc1cccc(N2CCN(C(=O)c3ccc(CS(=O)c4ccccc4C)o3)CC2)c1 (stereo unspecified) | nt | 68* | nt | 78* | nt | nt | nt | KLF5 inh confirm=75*;IEC-6 tox-2=64*;IEC-6 cytotox cf=58*
Cc1cccc(NC(=O)C2(c3cccs3)CCOCC2)c1 | 4 | 11 | 0 | -4 | 16 | nt | nt
NC(N)=NN=C1CCCCCCCCCCC1 | 22 | 13 | 49* | -6 | nt | 29* | 68*
Cc1ccc(N(C(=O)CCl)C(C(=O)NC2CCCCC2)c2cccnc2)cc1C (stereo unspecified) | -3 | -11 | 86* | 80* | 30 | 77* | 100* | IEC-6 cytotox cf=63*
Cc1cc(C(=O)CN2C(=O)c3ccccc3S2(=O)=O)c(C)n1CC1CCCO1 (stereo unspecified) | 1 | 83* | -3 | -3 | 86* | nt | nt | KLF5 inh confirm=104*;IEC-6 tox-2=17
CC1=CC(=C2C(=O)c3ccccc3C2=O)C=C(C)N1C | 9 | -124 | 3 | -1 | -48 | nt | nt
CNC(=O)COc1ccc(S(=O)(=O)Nc2ccc(C)cc2)cc1 | -2 | -14 | 0 | -1 | nt | nt | nt
O=C(Cc1ccccc1)NNS(=O)(=O)c1ccccc1[N+](=O)[O-] | nt | -30 | nt | -5 | nt | nt | nt
N=c1c2c(-c3ccccc3)c(-c3ccccc3)n(Cc3ccccc3)c2ncn1CCO | 4 | 76* | 27* | 2 | 78* | 1 | 23 | KLF5 inh confirm=57;IEC-6 tox-2=22*
CC1(C)Cc2c(cnn2-c2cccc(F)c2)C(NC(=O)CSc2ccncc2)C1 (stereo unspecified) | nt | -21 | nt | -2 | nt | nt | nt
CCOc1ccccc1C(=O)Nc1ccsc1C(=O)OC | 16 | 12 | 54* | 32* | 85* | 58* | 94* | IEC-6 cytotox cf=53*
O=C(O)CCc1nnc(SCC(=O)Nc2cccc(C(F)(F)F)c2)[nH]c1=O | 11 | -18 | 5 | 7 | -15 | nt | nt
Cc1ccc(C(=O)N/N=C/c2ccc(-c3cccc(C(F)(F)F)c3)o2)cn1 | -2 | 35 | 39* | 28* | nt | 58* | 91* | IEC-6 cytotox cf=37*
Cn1c(/C=N/Nc2nc3ccccc3[nH]2)nc2ccccc21 | 9 | -62 | 6 | 8 | -35 | nt | nt
COc1ccc(OC)c(Nc2cc(-c3ccccc3)nc(N)n2)c1 | 76* | 65* | 83* | 89* | 94* | nt | nt | KLF5 inh confirm=71*;IEC-6 tox-2=58*;IEC-6 cytotox cf=57*
CCCNC(=O)c1nnsc1S(=O)(=O)c1ccc(Cl)cc1 | 23 | -6 | 94* | 26* | 95* | 96* | 98* | IEC-6 cytotox cf=22*
O=C(O)Cn1nnnc1SCC(=O)Nc1ccc(F)cc1F | 2 | -18 | 0 | 7 | -18 | nt | nt
N/C(=N\OCc1ccc([N+](=O)[O-])cc1)c1ccccn1 | 9 | 88* | 1 | 0 | -34 | nt | nt | KLF5 inh confirm=97*;IEC-6 tox-2=-3
N#CC1=C2SCC(O)(c3ccccc3)N2C(=O)CC1c1ccccc1F (stereo unspecified) | 17 | 21 | 27* | 15 | -3 | 20 | 25*
COc1ccc(CS(=O)(=O)/C(Cl)=C(/Cl)C(=O)Nc2ccc(OC)nc2)cc1 | 5 | 45 | 32* | 88* | 84* | 99* | 99* | IEC-6 cytotox cf=29*
CCCCCCCCCn1c2c(c(=N)c3c1CCC3)CCCC2 | 93* | 76* | 102* | 64* | 2 | nt | nt | KLF5 inh confirm=114*;IEC-6 tox-2=42*;IEC-6 cytotox cf=55*
COC(=O)c1cn(C(=O)c2ccccc2Cl)c2ccccc12 | 4 | -12 | -1 | 2 | -10 | nt | nt
CN(C)S(=O)(=O)c1cccc(NC(=S)N/N=C/c2cc(Br)ccc2O)c1 | 26 | 64* | 59* | -2 | nt | 95* | 84* | KLF5 inh confirm=77*;IEC-6 tox-2=23*
COc1cc2c(cc1OC)C(C)N(C(=O)CCNC(=O)c1ccccc1)CC2 (stereo unspecified) | nt | -19 | nt | -2 | nt | nt | nt
SMILES | BaF3 parental | KLF5 inh | Ba/F3 V617F tox | IEC-6 tox-1 | APP 5UTR inh | BaF3 parental 2 | JAK2V617F conf | others
COc1ccc(/C=N/NC(=O)CCn2cnc(-c3ccccc3)c2-c2ccccc2)cc1 | 11 | 9 | 47* | 40* | 89* | 62* | 94*
CC(C)C(C(=O)Nc1ccc2c(c1)OCO2)N1C(=O)c2ccccc2C1=O (stereo unspecified) | 8 | -32 | -3 | -6 | 4 | nt | nt
COc1ccc(C(=O)N2CCCC(Nc3ccc(C)c(C)c3)C2)c(OC)n1 (stereo unspecified) | nt | -5 | nt | -4 | nt | nt | nt
O=C(COc1ccccc1[N+](=O)[O-])N/N=C/c1cccs1 | 9 | -31 | 0 | -5 | -30 | nt | nt
COc1ccc(-c2cc(C(=O)N3CCCC3)c3ccccc3n2)cc1 | nt | -45 | nt | 7 | nt | nt | nt
O=C1N/C(=C\c2nc3ccccc3s2)c2ccccc21 | -1 | -80 | -1 | 13 | nt | nt | nt
CCOc1cc(CNc2ccc3c(c2)OCCO3)cc(Br)c1OCC(N)=O | -1 | 3 | 1 | -7 | -1 | nt | nt
Cc1ccccc1CCN(C(=O)c1csnn1)C(C(=O)NC1CCCC1)c1ccncc1 (stereo unspecified) | nt | 24 | nt | 6 | nt | nt | nt
COc1ccc2[nH]c(=O)c(CN(C(=O)c3cccnc3)c3ccccc3C)cc2c1 | -1 | -1 | -1 | -3 | nt | nt | nt
Nc1ccccc1NC1=CC(=O)CC(c2ccccc2)C1 (stereo unspecified) | 22 | 14 | 23* | 31* | -22 | -2 | -4 | IEC-6 cytotox cf=2
COc1cc(OC)cc(N(C(=O)c2snc(C(N)=O)c2N)C(C(=O)NCC2CCCO2)c2ccc(C)o2)c1 (stereo unspecified) | nt | -26 | nt | 9 | nt | nt | nt
COc1ccc(OC)c(NC(=O)CS(=O)(=O)Cc2ccccc2)c1 | nt | -30 | nt | 2 | nt | nt | nt
N=c1c2c3c(sc2ncn1Cc1ccco1)CCCCC3 | 1 | -12 | 25* | 4 | 5 | -5 | 8
O=C(NCCn1cccn1)C1CCC(=O)N(CCc2ccc(Cl)cc2)C1 (stereo unspecified) | nt | -20 | nt | 2 | nt | nt | nt
C#CC[N+](C)(C)CC#Cc1ccccc1 | 11 | -50 | 39* | 2 | -20 | 3 | 42*
Cc1cc(C)cc(-c2nnc(SCc3ccc(C(=O)O)cc3)o2)c1 | 4 | -7 | -4 | -1 | -18 | nt | nt
COc1ccc(C(NC(C)=O)c2nccc3cc(OC)c(OC)cc23)cc1OC (stereo unspecified) | nt | -36 | nt | 6 | nt | nt | nt
